From PubChem BioAssay
Dicer inh = inhibitors of Dicer pre-microRNA processing, primary screen, biochemical, cat-ELCCA, chemiluminescence. Endoribonuclease Dicer (Homo sapiens), Q9UPY3. actives 6% (n = 47,000). z-score at 25 µM. cat-ELCCA pre-miR-21 Dicer processing; stronger effect = higher value; in the data active = z-score above about 3, passing the limit was not always enough;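 note: plate controls were vehicle for no effect and no enzyme for full effect; higher signal means more uncleaved substrate so more Dicer inhibition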
The depositor's hits bear a star. Many of the other results were omitted from the sample, so hits are more common in it than they were.

SMILES	Dicer inh
O=C1C2=C(Nc3[nH]c(=O)[nH]c(=O)c3C2c2ccc(Cl)cc2)c2ccccc21 (centres undefined)	-0.29
Cc1ccc(C(=O)/C(=C\N(C)C)c2nnnn2-c2ccccc2)cc1	-2.7
Cc1ccc(-n2cc(-c3cccs3)nc2SCc2n[nH]c(=S)n2Cc2ccccc2)cc1	5.8*
O=C(CSc1ccc2ccccc2n1)Nc1nsc(-c2ccccc2)n1	2.1
CC1(C)CC(=O)C2=C(C1)Nc1cc3c(cc1C2c1ccc(F)cc1)OCO3 (centres undefined)	1.8
COc1ccc(NC(=O)C2=Cc3cccc(OC)c3OC2)cc1	3.8*
C=CCSc1ncnc2c1cnn2-c1ccccc1	0.2
O=C1C2C(c3ccccc3)OC3(C(=O)c4ccccc4C3=O)C2C(=O)N1c1ccccc1 (centres undefined)	0.05
FC(F)(F)c1cccc(NC(=S)N2CCc3ccccc3C2)c1	-1.2
O=C(CN1CCN(c2nc3cc(Cl)ccc3s2)CC1)Nc1ccccc1	-2.2
COCCN1C(=O)C(=O)/C(=C(\O)c2ccc(C)cc2)C12C(=O)N(C)c1ccccc12 (centres undefined)	-0.78
CCOc1cc(C(Nc2ccccn2)c2ccc3ccc(C)nc3c2O)ccc1OC (centres undefined)	0.5
CCCN(CCC)CC(O)COc1ccc2ccccc2c1 (centres undefined)	1.3
CCCc1cc(=O)[nH]c(SCC(=O)Nc2ccc(F)c(Cl)c2)n1	3.1*
Cc1nc(N2CCN(c3cccc(Cl)c3)CC2)c2c(C)c(C)sc2n1	1.1
S=c1[nH]nc(Nc2ccc(Br)cc2Cl)s1	1.1
COC(=O)c1ccc(Oc2cc(C)nc(N)n2)cc1	0.85
Nc1nc(-c2csc3ccccc23)cs1	3.3*
O=C(Nc1ccccc1Sc1c(Cl)cncc1Cl)c1cccc(C(F)(F)F)c1	-1.2
CN(C)c1ccc(/C=C/c2nc3n(n2)C=COc2ccccc2-3)cc1	6.1*
CCOC(=O)CSc1nc2sc3c(c2c(=O)n1-c1ccccc1)CCN(C)C3	2.5
O=C(CSc1nc(-c2ccco2)cc(C(F)(F)F)n1)Nc1cccc(Cl)c1	0.07
CC(=O)[C@@]12OC(C)(c3ccccc3)O[C@@H]1C[C@H]1[C@@H]3CCC4=CC(=O)CC[C@]4(C)[C@H]3CC[C@@]12C (some centres undefined)	-0.12
O=C(Nc1cccc(O)c1)c1cc2n(n1)C(C(F)(F)F)CC(c1ccco1)N2 (centres undefined)	3.3*
CCOc1ccc(S(=O)(=O)N2CCCN(S(=O)(=O)c3ccc(OCC)cc3)CC2)cc1	0.4
SMILES	Dicer inh
Cc1ccc(-c2nnc3c4cnn(-c5ccccc5)c4ncn23)cc1	0.47
COc1c(-c2ccccc2)oc2ccccc2c1=O	0.68
O=C(O)c1cnc2sc3ccccc3n2c1=O	1.5
COc1ccc(C2C3=C(CC(C)(C)CC3=O)NC3=C2C(=O)CC(C)(C)C3)cc1Cl	-1.2
COc1cccc(C=NCCCC2C=NNC2=O)c1O (centres undefined)	5.2*
CCc1nn2c(=O)c(NC(=O)c3ccc(Cl)cc3)cnc2s1	-0.16
Nc1cc(=O)[nH]c2nnc(SCc3ccccc3Cl)n12	2.5
S=C(Nc1ccccn1)Nc1ccc(Cl)cc1Cl	-0.33
COc1cccc(C(Nc2cc(C)ccn2)c2ccc3ccc(C)nc3c2O)c1 (centres undefined)	6.8*
CC(=O)Nc1ccccc1OCCN(Cc1ccccc1)C(=O)c1ccc(Cl)cc1	0.24
CCOC(=O)C1=C(C)NC2=C(C(=O)CC(c3ccccc3)C2)C1c1ccc(O)c(OCC)c1 (centres undefined)	0.02
CCOc1ccc(C2C(C(=O)OC(C)C)=C(C)NC3=C2C(=O)CC(c2ccccc2)C3)cc1OC (centres undefined)	1.5
OCc1nc2ccccc2n1Cc1cccc(Br)c1	-0.25
CCCS(=O)(=O)c1cc2ccccc2oc1=O	0.83
O=C(Nc1ccc(F)cc1F)Nc1cn(-c2ccccc2)nc1-c1ccccc1	-0.92
Cc1csc2c(=O)sc(NC(=O)c3ccco3)nc12	0.15
CN(C)C=NC(=S)c1ccc(-c2cccs2)s1	0.35
O=C(C1=C(O)C(=O)N(CCCn2ccnc2)C1c1cccnc1)c1cc2ccccc2o1 (centres undefined)	-0.82
CC(C)(C)OC(=O)N1CCCN(C(=S)Nc2ccccc2N2CCOCC2)CC1	-0.86
NC(=S)Nc1ccc(C(F)(F)F)cc1	-0.82
COc1ccc(C2OC(=O)C(=O)/C2=C(\O)c2ccc(Cl)cc2)cc1 (centres undefined)	-0.79
COc1ccccc1OCC(=O)O	-0.03
Cc1c(CN2CCc3ccccc3C2)sc2ccccc12	4.8*
Cc1ccc(C2CC(C(F)(F)F)n3nc(C(N)=O)cc3N2)cc1 (centres undefined)	1.6
Nc1ncnc2c1ncn2CCc1ccccc1	-0.86
SMILES	Dicer inh
O=C(O)c1nccnc1C(=O)Nc1ccc2c(c1)OCCCO2	-2.6
CC(=O)N1CSCC1C(=O)NNS(=O)(=O)c1ccc(Cl)cc1 (centres undefined)	-1.1
Cc1csc(NC(=O)C(F)(F)F)c1C(N)=O	-1.1
O=C1NS(=O)(=O)c2ccc(Cl)cc2Sc2ccccc21	0.03
Cc1cc(C)c2nc(Nc3nc(C)cc(C)n3)nc(C)c2c1	3.3*
O=C1CC(c2ccccc2)CC2=C1C(c1cccnc1)Nc1ccccc1N2 (centres undefined)	0.31
